PubChem BioAssay (Tox21)
Inconclusive results are not listed. Where a call stands in place of a potency, no number is given. Calls of active or inactive are those of the source. The call rests on the fitted dose curve; in most records, active means well fitted cell-killing curve with a large enough effect in the repeat runs; inconclusive means weak or mixed curves, or effect the other way; inactive means flat fitted curve, though single readings scatter.

Assays:
[1] = cAMP Responsive Elements (CRE) small molecule antagonists, cell-based qHTS assay: qHTS cell viability counter screen (AID 2060913); further: nearly all actives have a fitted effect of over 40% in size
Procedure, shortened: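 Cytotoxicity read in the same wells as the CRE-bla HEK293T antagonist assay: after 3 h compound with 0.25 uM NKH477 final and 2 h beta-lactamase substrate, CellTiter-Glo luminescence measured.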

[2] = cAMP Responsive Elements (CRE) small molecule agonists, cell-based qHTS assay: qHTS cell viability counter screen (AID 2060914);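 further: viability read after 3 h of compound exposure; nearly all actives have a fitted effect of over 50% in size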
Procedure, shortened: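 CRE-bla HEK 293T cells, plated 18 h at 37 °C, were exposed to compounds for 3 h at 37 °C/5% CO2. Viability was then measured in the same wells by CellTiter-Glo luminescence after 30 min at room temperature.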
Potency means the concentration at half of the fitted maximal effect.

| SMILES | Potency [1] | Potency [2] |
| --- | --- | --- |
| Cc1nc(-c2ccc(Cl)cc2)oc1COC(C)(C)C(=O)O | inactive | inactive |
| O=S(=O)(O)CCCN1CCOCC1 | inactive | inactive |
| CC(C)CC(C)CC(C)CC(C)COC(=O)c1ccccc1C(=O)OCC(C)CC(C)CC(C)CC(C)C (stereo not given) | inactive | inactive |
| CCCCCCCCC(CCCCCC)C(=O)O (stereo not given) | inactive | inactive |
| O=C1NC(=O)c2cccc3cccc1c23 | inactive | inactive |
| C[C@@H]1CCC[C@H](C)N1 | inactive | inactive |
| COc1ccc(C(=O)c2cccc(O)c2)c(OC)c1 | inactive | inactive |
| CCCCC(CC)CN=C(N)NC(N)=NCCCCCCN=C(N)NC(N)=NCC(CC)CCCC (stereo not given) | 21.1 µM (active) | 16.8 µM (active) |
| CCn1ccnc1CC1COc2ccccc2O1 (stereo not given) | inactive | inactive |
| COC(=O)/C=C\C(=O)OC | inactive | inactive |
| CC(=O)/C=C/C1C(C)=CCCC1(C)C (stereo not given) | inactive | inactive |
| CC1=CC(=O)CCC1 | inactive | inactive |
| COc1cc(OC)c(C(=O)CCCN2CCCC2)c(OC)c1 | inactive | inactive |
| CCOC(=O)[C@H](CCc1ccccc1)N[C@@H](C)C(=O)N1C(=O)N(C)C[C@H]1C(=O)O | inactive | inactive |
| CO[Si](CCCNc1ccccc1)(OC)OC | inactive | inactive |
| Oc1ccc(Cc2ccccc2O)cc1 | inactive | inactive |
| Cc1ccccc1N1CCN(CCc2nnc3n2CCCC3)CC1 | inactive | inactive |
| C=C(C)C(=O)OCCCCCCCCCC | inactive | inactive |
| Cc1ncc(COP(=O)(O)O)c(C=O)c1O | inactive | inactive |
| C/C=C/c1ccc(OC)c(OC)c1 | inactive | inactive |
| C1CCCNCCC1 | inactive | inactive |
| Brc1ccc(Oc2ccc(Br)cc2)cc1 | inactive | inactive |
| Cc1cc2c(cc1S(N)(=O)=O)S(=O)(=O)CCC2 | inactive | inactive |
| CCOC(=O)c1cccc(N)c1 | inactive | inactive |
| CCCCCCCCCCCCCC(=O)OC | inactive | inactive |

| SMILES | Potency [1] | Potency [2] |
| --- | --- | --- |
| CN(C)CCc1c[nH]c2ccc(C[C@H]3COC(=O)N3)cc12 | inactive | inactive |
| C1=CCCC1 | inactive | inactive |
| CC[N+](CC)(CCNC(=O)C(=O)NCC[N+](CC)(CC)Cc1ccccc1Cl)Cc1ccccc1Cl | inactive | inactive |
| CCC(C)c1ccccc1 (stereo not given) | inactive | inactive |
| NCc1ccccc1 | inactive | inactive |
| CNC(C)=O | inactive | inactive |
| O=C(O)c1ccccc1C(=O)Nc1ccc(S(=O)(=O)Nc2nccs2)cc1 | inactive | inactive |
| C[C@@H]1C[C@H]2[C@@H]3CCC4=CC(=O)C=C[C@]4(C)[C@@]3(Cl)[C@@H](O)C[C@]2(C)[C@@]1(OC(=O)c1ccco1)C(=O)CCl | inactive | inactive |
| O=Cc1ccccc1Cl | inactive | inactive |
| Fc1ccc(C(c2ccc(F)cc2)N2CCN(C/C=C/c3ccccc3)CC2)cc1 | inactive | inactive |
| CC(C)=CCC/C(C)=C/CC/C(C)=C/CCC(=O)OC/C=C(\C)CCC=C(C)C | inactive | inactive |
| Cc1cccc([N+](=O)[O-])c1C(=O)O | inactive | inactive |
| Cc1ccc(=O)n(-c2ccccc2)c1 | inactive | inactive |
| CO[C@@H]1[C@@H](OC(N)=O)[C@@H](O)[C@H](Oc2ccc3c(O)c(NC(=O)c4ccc(O)c(CC=C(C)C)c4)c(=O)oc3c2C)OC1(C)C | inactive | inactive |
| CCCCCCCCCCCCCCCCCCO | inactive | inactive |
| COC(C)COC(C)COC(C)CO (stereo not given) | inactive | inactive |
| C[C@H]1C[C@@H](O)CC(C)(C)C1 | inactive | inactive |
| C[C@@H]1C[C@H]2[C@@H]3C[C@H](F)C4=CC(=O)C(Cl)=C[C@]4(C)[C@@]3(F)[C@@H](O)C[C@]2(C)[C@@]1(O)C(=O)CO | inactive | inactive |
| CCOC(=O)COC(=O)c1cc(Oc2ccc(C(F)(F)F)cc2Cl)ccc1[N+](=O)[O-] | inactive | inactive |
| C/C(=C(\CCO)SS/C(CCO)=C(\C)N(C=O)Cc1cnc(C)nc1N)N(C=O)Cc1cnc(C)nc1N | inactive | inactive |
| CNCCO | inactive | inactive |
| CC(C)NCCCC1(C(N)=O)c2ccccc2-c2ccccc21 | inactive | inactive |
| CC(C(=O)O)c1ccc(C(=O)c2cccs2)cc1 (stereo not given) | inactive | inactive |
| Cc1ccccc1OCC1CO1 (stereo not given) | inactive | inactive |
| CCCCCCCCCCCCCCC[C@H](O)[C@@H](N)CO | inactive | inactive |
